# In PubChem BioAssay AID1053197 (The Scripps Research Institute Molecular Screening Center, 2014):
# The campaign covered roughly 370,000 compounds. About 2,600 (0.7%) were called active. What follows is part of a selection rich in actives, with near analogues and random picks from the rest. Unmarked numbers belong to inactive results.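 How the source made its calls: active means inhibition above a cutoff: mean of compounds within the control limits plus 3 SD of those (cut at about 17% in these data); inactive means the rest.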
# Target: Sialate O-acetylesterase (Homo sapiens) (UniProt Q9HAT2)
# Experiment: blockers of sialate O-acetylesterase activity-probe labeling – biochemical, fluorescence polarization, FP-Rh probe, 1536-well HTS, primary screen (AID 1053197);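 further: 0% = plate median of compound wells and 100% = probe without SIAE protein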
# Details: SIAE FP-Rh probe binding, at 9.66 µM, stronger effect = higher value
# Sequence of Sialate O-acetylesterase (Homo sapiens) (Q9HAT2 whole entry, looked up): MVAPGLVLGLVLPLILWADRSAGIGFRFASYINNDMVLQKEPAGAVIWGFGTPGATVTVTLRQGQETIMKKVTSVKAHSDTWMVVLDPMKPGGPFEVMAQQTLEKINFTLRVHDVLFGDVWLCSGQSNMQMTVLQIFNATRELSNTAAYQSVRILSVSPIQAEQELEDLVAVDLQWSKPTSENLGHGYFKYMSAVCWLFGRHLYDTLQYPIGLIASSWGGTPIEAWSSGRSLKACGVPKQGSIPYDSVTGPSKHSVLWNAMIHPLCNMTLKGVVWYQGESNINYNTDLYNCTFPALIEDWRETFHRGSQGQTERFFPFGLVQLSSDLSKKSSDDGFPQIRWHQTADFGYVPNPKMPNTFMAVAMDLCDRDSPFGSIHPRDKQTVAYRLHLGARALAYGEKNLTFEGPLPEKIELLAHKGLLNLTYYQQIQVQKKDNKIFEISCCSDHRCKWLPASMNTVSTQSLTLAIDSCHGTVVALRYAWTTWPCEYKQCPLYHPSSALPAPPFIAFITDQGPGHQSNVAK
row,Structure (SMILES),inhibition
1,CCOc1ccc(Nc2nc(Cc3nnc(SCC(=O)NC4CCCC4)n3C)cs2)cc1,19.1% (active)
2,Cc1cc2ccccn2c1C(=O)c1cccc(F)c1,18.5% (active)
3,Oc1ccc2ccc3cccc[n+]3c2c1,17.1% (active)
4,CC(=O)NS(=O)(=O)c1ccc(N/C(N)=N/c2nc(C)cc(C)n2)cc1,-5.5%
5,Cc1nc(-c2ccc(F)cc2)c(CC(=O)N(C)CC(=O)Nc2c(C)cccc2C)s1,-6.4%
6,COc1ccccc1OCC(=O)OCn1c(SC)nnc(C)c1=O,-6.49%
7,O=C(NC1CCCCN(Cc2cccc(C(F)(F)F)c2)C1=O)c1ccccc1I (stereo not given),8.59%
8,CCOC(=O)[C@]12CCCC=C1N(Cc1ccc(OC)cc1)C(=O)[C@@H]2CC(=O)NCc1cccs1,0.94%
9,COCC(=O)N[C@@H]1C[C@@H]2O[C@@H](CO)CC[C@@H]2O[C@@H]1CCc1ccc(-c2ccccc2)cc1,2.31%
10,CC(C)CNc1cccc2c1S(=O)(=O)N(Cc1cn(Cc3ccc(Cl)cc3)nn1)Cc1ccccc1O2,3.21%
11,CC(CCN1CCC(C(O)(c2ccccc2)c2ccccc2)CC1)Oc1ccc(Cl)cc1 (stereo not given),-3.91%
12,COCC1CCN(C(=O)c2ccc3oc(Cc4ccccc4)nc3c2)C1 (stereo not given),-5.51%
13,CCOC(=O)[C@]12CCCCC/C=C\1N(Cc1ccc(OC)cc1)C(=O)[C@H]2CC(=O)NCCCN1CCCC1=O,4.21%
14,O=C(CSc1ccc(-c2ccc(F)cc2)nn1)Nc1ccc2c(c1)OCCO2,9.37%
15,CNC(=S)NNC(=O)c1ccc(N(C)C)cc1,10.3%
16,COc1ccc(CCNc2ncnc3nc[nH]c23)cc1OC,32.2% (active)
17,CC(c1c[nH]c2ccccc12)c1c(-c2ccccc2)n(C)c2ccccc12 (stereo not given),10.3%
18,O=C(c1c[nH]c2ccccc12)N1CCC(Oc2cccnc2)CC1,7.61%
19,O=C(CC[C@H]1O[C@@H](n2ccc(=O)[nH]c2=O)[C@H](O)[C@@H]1O)N[C@H](Cc1ccccc1)C(=O)NCc1ccco1,1.02%
20,CCn1c(=O)n2n(c1=O)[C@@]1(C=C3CCCC[C@H]32)N=C(NC(=O)c2ccccc2)N(Cc2ccccc2)[C@H]1Cc1ccccc1,7.65%
21,C=CCN1C(=O)[C@@H](CC(=O)NCCCOCCCC)[C@]2(C(=O)OCC)CCCCC/C=C/12,-0.48%
22,C=C(C)C#CC(Cc1ccccc1)N(CC1CC1)/C(N)=N/C(=O)OCc1ccccc1 (stereo not given),8.05%
23,Oc1ccc(/C=C/c2c(F)cccc2F)c2cccnc12,9.1%
24,CCn1c(SC)nc(O)c(C(c2ccc(OC)c(O)c2)c2c(O)nc(SC)n(CC)c2=O)c1=O,26.7% (active)
25,CCN(CC)S(=O)(=O)c1cc(C(=O)Nc2cc(S(=O)(=O)N3CCOCC3)ccc2N2CCCC2)ccc1F,1.03%
